Pol beta inh = blocks human DNA polymerase beta activity; Pol beta primer extension/strand displacement, fluorescence kinetic; Potency, µM (titrated, usually from 114 µM), for the others: top-dose activity change, negative = inhibition, actives largely listed as inhibitors; actives 1.3% (n = 340,000); AID 485314; also: % is scaled to controls: 0 for no effect and ±100 for the full control effect
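Human Pol beta at 10 nM; strand-displacement substrate 50 nM final. Compound exposure 15 min at room temperature before start, reaction 10 min at room temperature.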
Pol eta inh = inhibitors of human DNA polymerase eta. Q9Y253. recombinant Pol eta, fluorescent DNA replication assay. Potency, µM (highest dose often 114 µM), for the others: at the top dose activity change, negative = inhibition, most hits filed as inhibitors. actives 1.2% (n = 390,000). AID 588591; also: % is scaled to controls: 0 for no effect and ±100 for the full control effect
Target sequence (Q9Y253 whole entry, looked up): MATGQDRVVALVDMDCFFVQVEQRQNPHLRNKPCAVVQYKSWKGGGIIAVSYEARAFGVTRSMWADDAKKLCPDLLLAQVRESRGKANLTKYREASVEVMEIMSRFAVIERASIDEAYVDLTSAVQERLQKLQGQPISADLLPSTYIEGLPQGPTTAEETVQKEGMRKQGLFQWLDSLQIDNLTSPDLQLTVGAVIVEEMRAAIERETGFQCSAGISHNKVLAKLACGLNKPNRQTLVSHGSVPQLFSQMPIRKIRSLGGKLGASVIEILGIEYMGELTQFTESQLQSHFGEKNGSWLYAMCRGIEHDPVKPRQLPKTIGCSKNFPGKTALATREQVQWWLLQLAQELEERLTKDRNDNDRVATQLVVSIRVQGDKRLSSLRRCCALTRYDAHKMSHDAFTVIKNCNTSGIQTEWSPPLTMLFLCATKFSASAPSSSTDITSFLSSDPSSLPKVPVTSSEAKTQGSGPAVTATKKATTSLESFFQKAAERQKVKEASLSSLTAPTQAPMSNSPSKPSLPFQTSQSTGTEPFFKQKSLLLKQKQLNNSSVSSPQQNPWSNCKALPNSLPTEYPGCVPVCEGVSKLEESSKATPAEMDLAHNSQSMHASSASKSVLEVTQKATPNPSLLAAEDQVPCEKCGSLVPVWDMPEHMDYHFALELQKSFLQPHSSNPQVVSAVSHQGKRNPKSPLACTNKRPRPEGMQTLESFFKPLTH
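Pol eta at 10 nM preincubated with compounds 15 min at room temperature; reaction started with fluorescent substrate (50 nM final) and read kinetically at 0 and 10 min.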
WRN helicase inh = blocks human WRN helicase. Q14191. WRN helicase unwinding, fluorescent forked duplex, kinetic. Potency, µM (doses to about 114 µM), for the others: at the top dose activity change, negative = inhibition, actives largely listed as inhibitors. actives 0.46% (n = 360,000). AID 651768; also: % is scaled to controls: 0 for no effect and ±100 for the full control effect; nearly all actives have a fitted effect of over 55% in size
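Screening of the MLSMR collection measured strand separation of a quenched forked DNA duplex (100 nM) by 20 nM WRN with 2 mM ATP, all final. Compounds were preincubated with enzyme 15 min at room temperature.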
FEN1 inhibitor = inhibitors of human flap endonuclease 1. Recombinant FEN1 flap cleavage, fluorescence, 15 min. Potency, µM (highest dose often 114 µM), inactives show at the highest dose activity change, negative = inhibition, most hits filed as inhibitors. actives 0.35% (n = 390,000). AID 588795; also: % is scaled to controls: 0 for no effect and ±100 for the full control effect; nearly all actives have a fitted effect of over 65% in size
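Concentration–response screening of FEN1 (10 nM): 15 min compound preincubation at room temperature, reaction started with 50 nM substrate and read at 0 and 15 min. Corrected, normalized data were fitted by a four-parameter Hill equation.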
POLI inh = inhibitors of human DNA polymerase iota | actives 1% (n = 390,000) | Potency, µM (series often up to 115 µM), without a hit: top-dose activity, negative = inhibition, hits mostly inhibitors | AID 588590 | Pol iota fluorescent replication assay, 10 min | Q9UNA4
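Pol iota at 10 nM preincubated 15 min with compounds at room temperature; reaction started with fluorescent substrate, 50 nM final. Fluorescence read kinetically at 0 and 10 min; buffer-only wells as negative control.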
Pol kappa inh = DNA polymerase kappa (human) inhibition | Q9UBT6 | purified Pol kappa, fluorescent DNA synthesis assay, 10 min | Potency, µM (highest dose often 107 µM), for the others: top-dose activity, negative = inhibition, hits mostly inhibitors | actives 0.53% (n = 400,000); also: % is scaled to controls: 0 for no effect and ±100 for the full control effect
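Inhibition of 10 nM Pol kappa is measured by a fluorescent read-out at 0 and 10 min following addition of 50 nM substrate (final), with a 15-min room-temperature compound preincubation.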
Numbers without * were called inactive; ? = inconclusive; . = not tested or not shown; [ ] = another dose, or the depositor's remark. An excerpt weighted towards active compounds, which were near 2.4% of everything screened. Calls follow the shape of the dose curve; as a rule, active = well fitted curve in the direction sought with a large enough effect; inconclusive = small, poorly fitted or top-dose-only effect, or another doubt; inactive = no such curve, though single readings can be large; an effect the other way counts as inactive or inconclusive. Potency is read from the fitted curve at half-maximal effect.

SMILES | Pol beta inh | Pol eta inh | WRN helicase inh | FEN1 inhibitor | POLI inh | Pol kappa inh
CC(C)CC(C(=O)Nc1oc(-c2ccco2)c(-c2ccco2)c1C#N)N1C(=O)c2ccccc2C1=O (centres undefined) | 31.6µM* | 20µM* | ? | -0.5% | ? | ?
COC(=O)CCC(=O)OC1(C)C(=O)C2=COC(c3ccc(OC)cc3)=CC2=C(Br)C1=O (centres undefined) | 22.4µM* | 10µM* | ? | 35.5µM* | 12.6µM* | 25.1µM*
S=c1[nH]nc(-c2ccccc2Br)n1Cc1ccccc1 | 27.3% | -10.7% | -12.4% | -0.6% | -9.3% | -6.1%
N#CC1=C(N)SC(N)=C(C#N)C1c1ccoc1 | 7.08µM* | . | . | . | . | .
O=C(COC(=O)c1ccc(S(=O)(=O)N2CCCC2)cc1)NCc1ccco1 | ? | ? | -4.6%[11.6 µM] | -9.0% | 50.1µM* | ?
CCCc1cc2c(=O)c(-c3nc4ccccc4s3)c(COCC(=O)O)oc2cc1O | -27.0% | 79.4µM* | -23.0% | -4.4% | ? | -21.9%
COc1cc(NC(=O)c2ccccc2)ccc1NC(=O)c1cc2ccccc2o1 | 2.9% | -17.3% | 15.5% | 5.2% | 57.5% | 3.9%
O=C(Oc1ccc([N+](=O)[O-])cc1)C1CC(=O)N(c2ccc3c(c2)OCCO3)C1 (centres undefined) | . | ? | -19.3%[11.6 µM] | -2.9% | 79.4µM* | -41.7%
CC1(C)C(=O)Nc2ccccc2N1C(=O)COc1ccccc1C#N | . | ? | -2.8%[11.6 µM] | -1.1% | 35.5µM* | ?
COc1cccc(NC(=O)Cn2c(=O)n(CCc3cccc(C)c3)c(=O)c3ccccc32)c1 | -16.2% | -6.2% | . | ? | 89.1µM* | -26.6%
CC(=O)Nc1ccc(NC(=O)c2ccco2)cc1 | -4.5% | 3.8% | 0.6% | -14.3% | 18.9% | -1.8%
Cc1ccc(C(C2=C(O)CC(C)(C)CC2=O)C2C(=O)CC(C)(C)CC2=O)o1 (centres undefined) | ? | -14.4% | ? | 7.6% | ? | -3.8%
O=C(C1CC1)N1CCN(c2ccc([N+](=O)[O-])cc2-n2cccc2)CC1 | 19.7% | -4.2% | 2.6% | 2.2% | -3.7% | -11.9%
Cc1ccc(CSCCNC(=O)CN(c2cc(C)ccc2C)S(C)(=O)=O)cc1 | -10.2% | -8.8% | -1.3% | -20.1% | 0.5% | -3.5%
COc1cc2c(NC3CCN(C)CC3)nc(N3CCCN(C)CC3)nc2cc1OCCCCCN | . | . | . | 8.91µM* | ? | ?
CC(=O)c1ccc2c(c1)OCCOCCOCCO2 | 11.4% | -11.3% | -8.2% | -0.8% | 80.9% | 9.8%
CCCN1C(C(=O)c2ccccc2)=C(OC(=O)c2ccc(C)cc2)c2ccccc2S1(=O)=O | -1.4% | -15.8% | . | -0.8% | 31.1% | 13.3%
O=C1C=C(O)CC(c2cccs2)C1 (centres undefined) | 28.2µM* | -28.4% | -18.3% | 5.7% | ? | -39.4%
CCc1nc2cccnc2n1-c1ccc(CC(=O)O)cc1 | -1.2% | 50.1µM* | -1.4%[11.6 µM] | -4.7% | 64.4% | -23.5%
CC/C(C)=N\NC(=O)CNC(=O)c1ccc(Cl)cc1Cl | 8.2% | -8.6% | -4.4% | 3.4% | -16.7% | 6.5%
CCOC(=O)COc1ccc(S(=O)(=O)N2CCN(c3ccc(F)cc3)CC2)cc1 | -7.3% | -23.4% | -1.4% | -1.2% | 32.9% | 2.8%
CC(NC(=O)COC(=O)c1ccc([N+](=O)[O-])s1)c1ccccc1 (centres undefined) | 15.8µM* | ? | -7.5% | -23.3% | ? | -25.5%
CCN(CCN(C)Cl)/[N+]([O-])=N/Oc1ccc([N+](=O)[O-])cc1[N+](=O)[O-] | . | . | . | 11.8% | ? | 11.5%
Cc1oc(C(=O)O)cc1COc1ccc2c(C)cc(=O)oc2c1 | ? | 22.4µM* | -10.1% | -5.1% | -14.3% | -24.9%
COc1ccc(NC(=O)CSc2ccc(-c3cccs3)nn2)cc1 | -0.2% | -11.8% | . | -4.5% | 89.1µM* | -3.7%
SMILES | Pol beta inh | Pol eta inh | WRN helicase inh | FEN1 inhibitor | POLI inh | Pol kappa inh
CCN(c1ccc(OC)cc1)S(=O)(=O)c1nnc(NC(=O)COc2ccc(C)cc2)s1 | 7.94µM* | -1.7% | -5.4% | 4.3% | -6.0% | -15.7%
Cc1ccc(OCC(=O)NCc2ccco2)cc1C | -0.2% | ? | 1.5%[57.1 µM] | 3.3% | 10.1% | -24.9%
COc1cc(/C=C2/SC(=O)NC2=O)ccc1Oc1ccc([N+](=O)[O-])cc1[N+](=O)[O-] | 70.8% | 50.1µM* | -6.1%[11.6 µM] | ? | ? | 0.0%
C=CCn1c(COc2ccc(F)cc2)nnc1SCC(=O)NC(=O)NCc1ccco1 | 25.1µM* | ? | -21.3%[57.1 µM] | 3.4% | 50.1µM* | ?
CN(C)c1nc(N)nc(-c2nc3ccccc3s2)n1 | 8.7% | -3.4% | -14.6% | 2.1% | 7.3% | -7.6%
CCOc1ccc(S(=O)(=O)N2CCOCC2)cc1NC(=O)CCN1C(=O)NC2(CCCC2)C1=O | . | 0.7% | -5.7% | . | . | .
Cc1cc(NS(=O)(=O)c2ccc(NC(=O)c3cnc4sccn4c3=O)cc2)nc(C)n1 | ? | 8.91µM* | -11.8%[57.1 µM] | 13.4% | ? | ?
O=C(c1sc2cccc(F)c2c1Cl)N1CCN(c2ncccn2)CC1 | -0.6% | -18.3% | 6.2% | 0.4% | 123.2% | 3.3%
COc1ccc2oc(C(=O)OCC(=O)NCc3ccco3)c(C)c2c1 | . | 50.1µM* | -13.3% | 0.1% | ? | -25.6%
C/C(CC(C)C)=N\Nc1ccc(S(N)(=O)=O)cc1[N+](=O)[O-] | 23.7% | -17.3% | -6.1% | -15.9% | 36.4% | -8.2%
COc1ccc(NC(=O)CSc2nc(O)cc(=O)n2-c2ccccc2)cc1 | ? | -8.9% | 2.7%[11.6 µM] | -9.9% | 79.4µM* | -21.7%
COC(=O)C(N)Cc1ccc(O)cc1 (centres undefined) | -1.2% | -9.6% | -12.6% | 2.4% | -20.7% | 1.4%
COc1ccc(NC(=O)CN(c2ccccc2)S(=O)(=O)N(C)C)cc1OC | 39.8µM* | 44.7µM* | ? | 9.8% | 14.1µM* | ?
COc1cc2oc(=O)ccc2cc1O | . | . | . | . | . | 13.8%[60.1 µM]
Cc1cccn2c(=O)c3cc(C(=O)NCc4ccco4)c(=N)n(CCc4ccccc4)c3nc12 | ? | ? | -13.7% | -5.7% | ? | -25.9%
COc1cccc(/C=C(/C#N)c2ccc(F)cc2)c1OCc1cccc(C(=O)O)c1 | 39.8µM* | ? | -21.4% | -2.4% | ? | -28.1%
CCOCCc1nnc(NC(=O)Cc2ccc(Br)cc2)s1 | 89.1µM* | -9.1% | -10.9% | 0.2% | -3.5% | -4.0%
COc1ccc(OC)c(/C=c2\sc3nc(-c4cccs4)nn3c2=O)c1 | ? | ? | -12.8% | -8.2% | 21.0% | -11.0%
CN(C)C1C(=O)C(C(N)=O)C(=O)C2(O)C(=O)C3C(=O)c4c(O)ccc(Cl)c4C(O)C3CC12 (centres undefined) | . | . | . | . | . | 35.5µM*
COC1=CC(=O)c2ccccc2C1=O | . | ? | 11.7% | 10µM* | 14.1µM* | 9.9%
